Test results: PubChem BioAssay (NCATS)
Inconclusive results are not listed. Calls of active or inactive are those of the source. Unless noted, calls follow the shape of the dose curve; as a rule, active = well fitted curve in the direction sought with a large enough effect; inconclusive = small, poorly fitted or top-dose-only effect, or another doubt; inactive = no such curve, though single readings can be large; an effect the other way counts as inactive or inconclusive.

How the values were obtained:
[1] = qHTS to identify inhibitors of the type 1 interferon - major histocompatibility complex class I in skeletal muscle: primary screen against the NCATS LOPAC collection (AID 1347405);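 also: lytic HiBiT luminescence reporting HLA-B protein level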; also: potency is read from the fitted curve at half-maximal effect; as to activity change, negative = inhibition: % is scaled to controls: 0 for no effect and ±100 for the full control effect
Summary of the method: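 CRISPR-engineered immortalized human myoblasts (C25cl48) with HiBiT fused to endogenous HLA-B*08:01, stimulated with 4 ng/ml IFN-beta. LOPAC compounds tested as a 7-point 1:4.3 titration (top 46 uM final), 24 h at 37 C; lytic HiBiT luminescence read.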

[2] = qHTS to identify inhibitors of the type 1 interferon - major histocompatibility complex class I in skeletal muscle: primary screen against the NCATS Pharmaceutical Collection (AID 1347407);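 also: luminescence of HiBiT knocked into endogenous HLA-B as interferon-induced MHC class I level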; also: potency is read from the fitted curve at half-maximal effect; as to activity change, negative = inhibition: % is scaled to controls: 0 for no effect and ±100 for the full control effect
Summary of the method: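 HLA-B HiBiT myoblasts, dexamethasone-free growth medium + 4 ng/ml IFN-b; compounds pinned 1 h after seeding, […] from 46 uM; 24 h, 37 C, 5% CO2; lytic HiBiT detection, 10 min RT, luminescence.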

[3] = qHTS for inhibitors of adenylyl cyclases using a fission yeast platform: a pilot screen against the NCATS LOPAC library (AID 1347410);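 also: plate controls were DMSO vehicle for no effect and DPI positive control for full effect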
Summary of the method: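 Read-out: fbp1-GFP fluorescence by laser scanning cytometry (488 nm laser), a gain of signal when AC/cAMP-PKA signalling is inhibited. Strain CHP2027 expressing AC9, GNAS and PDE4D2; compounds at up to 57 µM; 18 h, 30C.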

[4] = biological target: Protein phosphatase 1D (Homo sapiens) (UniProt O15297); experiment: Rhodamine-PBP qHTS Assay for Modulators of WT P53-Induced Phosphatase 1 (WIP1) (AID 1347425); also: % of control where 0% means no effect
Chain of Protein phosphatase 1D (Homo sapiens) (O15297 whole entry, looked up): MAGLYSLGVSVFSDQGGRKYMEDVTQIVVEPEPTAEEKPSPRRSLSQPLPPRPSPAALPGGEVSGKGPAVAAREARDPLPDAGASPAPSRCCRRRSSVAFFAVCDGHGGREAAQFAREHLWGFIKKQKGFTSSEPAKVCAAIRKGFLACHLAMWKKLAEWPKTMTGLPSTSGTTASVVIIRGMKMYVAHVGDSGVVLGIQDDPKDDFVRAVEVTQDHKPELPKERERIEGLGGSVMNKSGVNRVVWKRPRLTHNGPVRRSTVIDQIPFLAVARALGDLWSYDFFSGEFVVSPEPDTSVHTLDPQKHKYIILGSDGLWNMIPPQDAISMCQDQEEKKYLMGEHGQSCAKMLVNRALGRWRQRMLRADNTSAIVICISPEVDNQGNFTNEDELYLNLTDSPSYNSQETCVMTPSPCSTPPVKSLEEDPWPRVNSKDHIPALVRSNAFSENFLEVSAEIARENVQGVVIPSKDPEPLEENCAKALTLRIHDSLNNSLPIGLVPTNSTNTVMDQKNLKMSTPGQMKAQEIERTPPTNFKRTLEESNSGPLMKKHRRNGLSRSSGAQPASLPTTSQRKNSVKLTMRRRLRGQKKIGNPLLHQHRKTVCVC
Summary of the method: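 Read-out: Rhodamine-PBP fluorescence (ex 525/em 598 nm) for released Pi, read each minute for 11 min after adding 10 uM VEPPL-pS-QETFS; signal taken as f1 minus pre-substrate f0. Enzyme 5 nM WIP1 with 1 hr room-temperature compound preincubation.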

[5] = Validation qHTS assay for inhibitors of Activation Induced Cytidine Deaminase (AID): UDG Counterscreen signal (AID 1347427); also: 0% is about no effect
Summary of the method: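 Counterscreen read of UDG activity (2 U/mL, 4/3x) in the FRET deamination format with AID (1 uM, 4/3x), DJC20/DJC23 substrates (250 nM, 4x), 4 h at room temperature. NaOH stop, fluorescence at 560 ex/665 em.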

[6] = biological target: Single-stranded DNA cytosine deaminase (Homo sapiens) (UniProt Q9GZX7); experiment: Validation qHTS assay for inhibitors of Activation Induced Cytidine Deaminase (AID): AID signal (AID 1347429); also: % is scaled to controls: 0 for no effect and ±100 for the full control effect
Chain of Single-stranded DNA cytosine deaminase (Homo sapiens) (Q9GZX7 whole entry, looked up): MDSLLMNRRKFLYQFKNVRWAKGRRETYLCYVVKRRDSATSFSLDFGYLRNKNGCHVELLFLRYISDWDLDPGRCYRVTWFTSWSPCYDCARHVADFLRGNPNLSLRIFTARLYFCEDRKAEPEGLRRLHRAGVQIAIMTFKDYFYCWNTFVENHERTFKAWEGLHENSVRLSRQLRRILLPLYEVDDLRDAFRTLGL
Summary of the method: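 FRET deamination assay: 1 uM AID (4/3x stock) with UDG, compound up to 114 uM, then 250 nM DJC20/DJC23 substrate (4x stock) for 4 hr at room temperature. NaOH added, 30 min; fluorescence read 540/590 nm.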

[7] = biological target: Protein phosphatase 1D (Homo sapiens) (UniProt O15297); experiment: RapidFire Mass Spectrometry qHTS Assay for Modulators of WT P53-Induced Phosphatase 1 (WIP1) (AID 1347424);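 also: amount of dephosphorylated VEPPL-S-QETFS peptide product formed by WIP1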; also: potency is read from the fitted curve at half-maximal effect;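 as to activity change, negative = inhibition: series mostly up to about 63 µM; plate controls were DMSO wells for no effect and GSK830371 inhibitor control at 10 µM for full effect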
Summary of the method: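 10 nM WIP1 + cpd, 1 h RT; + 2 uM VEPPL-pS-QETFS, 5 min RT; stop 0.5% formic acid; labelled product standard 1 uM; RapidFire MS. Buffer 50 mM Tris pH 7.5, 30 mM MgCl2, 1 mM TCEP.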

[8] = qHTS to identify inhibitors of the type 1 interferon - major histocompatibility complex class I in skeletal muscle: primary screen against the NCATS Mechanism Interrogation Plate v5.0 (MIPE) Libary (AID 1347411); also: nearly all actives have a fitted effect of over 65% in size; also: potency is read from the fitted curve at half-maximal effect;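 as to activity change, negative = inhibition: plate controls were vehicle for no effect and reference inhibitor for full effect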
Summary of the method: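 Immortalized human myoblasts (C25cl48) with HiBit knocked into endogenous HLA-B*08:01 were stimulated with 4 ng/ml IFN-beta and given compounds in 11-point 1:3 titration from 46 uM. After 24 h at 37 C, lytic HiBiT luminescence was read.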

[9] = Primary qHTS for inhibitors of SARS-S pseudo-typed particle cell entry (AID 1479145; calls by dose curve; also: nearly all actives have a fitted effect of over 45% in size; also: potency is read from the fitted curve at half-maximal effect; as to activity change, negative = inhibition: series mostly up to about 57 µM; % is scaled to controls: 0 for no effect and ±100 for the full control effect)
[10] = Primary qHTS for Huh7 cytotoxicity: counterscreen for inhibitors of MERS-S pseudotyped particle cell entry (AID 1479147; calls by dose curve; also: potency is read from the fitted curve at half-maximal effect)

c1ccc(C2CC2)c(OCC2=NCCN2)c1
inactive: Potency [1] | Potency [2] | outcome [3] | outcome [4] | outcome [5] | outcome [6]

CCCN1CCC[C@@H]2Cc3nc(N)ncc3C[C@H]21
inactive: Potency [1] | Potency [2] | outcome [3] | Potency [7] | outcome [4] | outcome [5] | outcome [6]

COC[C@@H](NC(C)=O)C(=O)NCc1ccccc1
inactive: Potency [2] | Potency [8] | outcome [4]

Cc1ncc(CNC(=O)N(CCCl)N=O)c(N)n1
inactive: Potency [1] | Potency [2] | outcome [3] | Potency [7] | outcome [4] | outcome [5] | outcome [6] | Potency [9] | Potency [10]

CNCC(O)c1ccc(O)cc1 (stereo not given)
inactive: Potency [1] | Potency [2] | outcome [3] | Potency [8] | Potency [7] | outcome [4] | outcome [5] | outcome [6]

NCC(CC(=O)O)c1ccc(Cl)cc1 (stereo not given)
inactive: Potency [1] | activity change, negative = inhibition [2] 3.65% [at 0.727 µM] | outcome [3] | activity change, negative = inhibition [7] -7.37% [at 0.505 µM] | activity change, negative = inhibition [4] 1.39% [at 0.575 µM] | outcome [5] | outcome [6] | activity change, negative = inhibition [9] -11.8% [at 0.573 µM] | outcome [10] inactive [at 0.573 µM]

O=C1NCN(c2ccccc2)C12CCN(CC1COc3ccccc3O1)CC2 (stereo not given)
inactive: Potency [1] | Potency [2] | outcome [3] | Potency [7] | outcome [4] | outcome [5] | outcome [6]

C[C@@H]1O[C@@H](O[C@H]2C[C@@H](O)[C@]3(CO)[C@H]4[C@H](O)C[C@]5(C)[C@@H](C6=CC(=O)OC6)CC[C@]5(O)[C@@H]4CC[C@]3(O)C2)[C@H](O)[C@H](O)[C@H]1O
inactive: outcome [3] | Potency [7] | outcome [4] | outcome [5] | outcome [6] | Potency [9]
active: Potency [1] 0.0447 µM | Potency [2] 0.0528 µM | Potency [8] 0.037 µM | Potency [10] 1.26 µM

CC(C)=CCOc1c2occc2cc2ccc(=O)oc12
inactive: Potency [1] | Potency [2] | outcome [3] | Potency [7] | outcome [4] | outcome [5] | outcome [6]

Cn1cc(C2=C(c3cn(C4CCN(Cc5ccccn5)CC4)c4ccccc34)C(=O)NC2=O)c2ccccc21
inactive: Potency [2] | Potency [8] | Potency [7] | outcome [4] | Potency [9] | Potency [10]

CC[C@@H](CO)NC(=O)[C@@H]1C=C2c3cccc4c3c(cn4C)C[C@H]2N(C)C1
inactive: Potency [1] | Potency [2] | outcome [3] | outcome [4] | outcome [5] | outcome [6] | Potency [9]

CN(C)[C@@H]1C(=O)C(C(N)=O)=C(O)[C@@]2(O)C(=O)C3=C(O)c4c(O)cccc4[C@@](C)(O)[C@H]3C[C@@H]12
inactive: Potency [2] | Potency [8] | Potency [9] | Potency [10]

C#CCOC(C(=O)OCCN(C)C)(c1ccccc1)c1ccccc1
inactive: Potency [2] | outcome [4]

CCOC(=O)C1(c2ccccc2)CCN(CCC(C#N)(c2ccccc2)c2ccccc2)CC1
inactive: Potency [2] | Potency [7] | outcome [4]

Oc1ccccc1-c1ccccc1
inactive: Potency [2] | Potency [7] | outcome [4] | Potency [10]

N[C@@H](Cc1ccc(Oc2cc(I)c(O)c(I)c2)c(I)c1)C(=O)O
active: Potency [7] 12.6 µM
inactive: Potency [2]

O=P1(NCCCl)OCCCN1CCCl (stereo not given)
inactive: Potency [2] | Potency [8] | outcome [4] | Potency [9] | Potency [10]

CC[N+]1(C)CCCC(OC(=O)C(O)(c2ccccc2)c2ccccc2)C1 (stereo not given)
inactive: Potency [2] | Potency [7] | outcome [4]

O=C(O)c1ccc2[nH]cc(CCCCN3CC=C(c4ccccc4)CC3)c2c1
inactive: Potency [2] | Potency [7] | outcome [4]

CC(C)(C)CC(C)(C)c1ccc(O)cc1
inactive: Potency [2] | Potency [7] | outcome [4] | Potency [9] | Potency [10]

c1ccc2c(c1)Nc1ccccc1S2
inactive: Potency [2] | Potency [7] | outcome [4] | Potency [10]

C[C@H]1O[C@@H](O[C@H]2[C@@H](O)C[C@H](O[C@H]3[C@@H](O)C[C@H](O[C@H]4CC[C@@]5(C)[C@H](CC[C@@H]6[C@@H]5CC[C@]5(C)[C@@H](C7=CC(=O)OC7)CC[C@]65O)C4)O[C@@H]3C)O[C@@H]2C)C[C@H](O)[C@@H]1O
inactive: Potency [7] | outcome [4] | Potency [9]
active: Potency [2] 0.0264 µM

CCN(C(C)=O)c1cccc(-c2ccnc3c(C#N)cnn23)c1
inactive: Potency [2] | Potency [7] | outcome [4]

CC(C)=CC1C(C(=O)OCc2cccc(Oc3ccccc3)c2)C1(C)C (stereo not given)
inactive: Potency [2] | Potency [7] | outcome [4] | Potency [9] | Potency [10]

Oc1cccc2cccnc12
inactive: Potency [2] | Potency [7] | outcome [4] | Potency [9] | Potency [10]

Oc1cc(Cl)ccc1Oc1ccc(Cl)cc1Cl
inactive: Potency [2] | Potency [7] | Potency [10]

CO[C@]12CC[C@@]3(C[C@@H]1[C@](C)(O)C(C)(C)C)[C@@H]1Cc4ccc(O)c5c4[C@@]3(CCN1CC1CC1)[C@H]2O5
inactive: Potency [7] | outcome [4]
active: Potency [2] 48.1 µM

O=C(NC(O)C(Cl)(Cl)Cl)NC(O)C(Cl)(Cl)Cl (stereo not given)
inactive: Potency [2] | outcome [4]

CC(C)(C)NCC(O)c1cc(Cl)c(N)c(Cl)c1 (stereo not given)
inactive: Potency [2] | Potency [7] | outcome [4] | Potency [9] | Potency [10]

CC1NCCOC1c1ccccc1 (stereo not given)
inactive: Potency [2] | outcome [4]

O=[N+]([O-])c1cc([As](=O)(O)O)ccc1O
inactive: Potency [2] | Potency [7] | outcome [4] | Potency [9] | Potency [10]

CCN(CC)C(=O)N[C@@H]1C=C2c3cccc4[nH]cc(c34)C[C@@H]2N(C)C1
inactive: Potency [2] | Potency [7] | outcome [4] | Potency [9] | Potency [10]

CCN(CC)CCN1C(=O)CN=C(c2ccccc2F)c2cc(Cl)ccc21
inactive: Potency [2] | outcome [4]

COc1ccc(Cc2nccc3cc(OC)c(OC)cc23)cc1OC
active: Potency [9] 14.1 µM
inactive: Potency [2] | Potency [7] | outcome [4]

CC1OC(C)OC(C)O1 (stereo not given)
inactive: Potency [2] | Potency [7] | outcome [4]

C#CCN(C)[C@H](C)Cc1ccccc1
inactive: Potency [2] | Potency [8] | outcome [4] | Potency [9] | Potency [10]
